From PubChem BioAssay (NCATS) come the findings set out here.

“And” between values parts separate entries of the source, which are not always exact repeats. Equal entries are not always repeated. Inconclusive results are not listed. Values without a mark were called inactive. The source made the active and inactive calls. Calls follow the shape of the dose curve; as a rule, active = well fitted curve in the direction sought with a large enough effect; inconclusive = small, poorly fitted or top-dose-only effect, or another doubt; inactive = no such curve, though single readings can be large; an effect the other way counts as inactive or inconclusive.

Cellular tumor antigen p53 (Homo sapiens), sequence (P04637 whole entry, looked up): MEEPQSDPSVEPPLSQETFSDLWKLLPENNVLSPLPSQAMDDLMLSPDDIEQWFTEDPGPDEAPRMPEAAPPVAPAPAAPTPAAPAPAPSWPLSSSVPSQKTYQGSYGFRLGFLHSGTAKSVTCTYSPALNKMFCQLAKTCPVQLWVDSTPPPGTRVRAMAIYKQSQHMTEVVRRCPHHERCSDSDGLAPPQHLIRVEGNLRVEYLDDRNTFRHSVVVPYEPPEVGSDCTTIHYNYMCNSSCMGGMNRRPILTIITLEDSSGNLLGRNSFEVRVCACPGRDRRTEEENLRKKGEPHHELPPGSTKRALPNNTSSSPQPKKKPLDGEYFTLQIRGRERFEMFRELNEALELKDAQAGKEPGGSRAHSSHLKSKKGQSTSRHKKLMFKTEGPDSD

The first experiment deals with Cellular tumor antigen p53 (Homo sapiens) (UniProt P04637). The experiment can be described thus: Primary qHTS for small molecule compounds that upregulate eGFP-tagged delta133p53alpha (in N-terminal) cells. (AID 2060322).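 Also: 0% = DMSO vehicle and 100% = reference activator; nearly all actives have a fitted effect of over 75% in size.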 The settings on record: NCI-H358 eGFP-delta133p53alpha fluorescence, 24 h; activation: stronger effect = higher value. A digest of the protocol:
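NCI-H358 cells pre-induced 24 h with 10 ng/ml doxycycline to express N-terminal eGFP-delta133p53alpha, then dosed 24 h at 37C without doxycycline; fixed, Hoechst-stained, GFP intensity by laser scanning cytometry, normalized to DMSO (0%) and 57.5 uM 5-azacytidine (100%).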
For orientation: Quantitative high-throughput screening tests each substance at several concentrations.
Take `CC(N)c1cccc(Cl)c1Cl` (stereo not drawn): the activation is -35.4%.
On to `COC(=O)N1CCN(C(=O)Cc2ccc(Cl)c(Cl)c2)C(CN2CCCC2)C1` (stereo not drawn), for which the activation is 5.56%.
Same read-out and setting: then `CCCN(CCC)[C@@H]1CCc2ccc(O)cc2C1`, with -24.8%.
Still for that read-out and setting: the result for `NCCCP(=O)(O)O` reads -25.8%.
In the case of `c1ccc(C2(c3ccccc3)CC2C2=NCCN2)cc1` (stereo not drawn), the activation is -13.2%.
Turning to `COc1ccc2[nH]c3c(c2c1)CCNC3`, the activation was -23.5%.
Still for that read-out and setting: then `O=C1CCCN1CC#CCN1CCCC1`, with -14.5%.
On the same count and under the same terms, the result for `c1ccc2c(c1)OCC(C1=NCCN1)O2` (stereo not drawn) reads -26.9%; that for `C#CCOC(=O)C1=CCCN(C)C1`, -28.1%.
Same read-out and setting: the result for `CC12NC(Cc3ccccc31)c1ccccc12` (stereo not drawn) reads 6.02%; that for `C[C@H](N)Cc1cccc(C(F)(F)F)c1`, -17%.
For `NC(CCP(=O)(O)O)C(=O)O` (stereo not drawn), the activation was -26.8%.
On the same count and under the same terms, then `CN(C(=O)Cc1ccc(Cl)c(Cl)c1)C(CN1CCCC1)c1cccc(OCC(=O)O)c1` (stereo not drawn), with -43.2%; and `CC(=O)[C@H]1CC[C@H]2[C@@H]3CC[C@H]4C[C@](C)(O)CC[C@]4(C)[C@H]3CC[C@]12C`, with -8.47% and -37.3%; and `C[C@]12N[C@H](Cc3ccccc31)c1ccccc12`, with -0.686%.
The same measure, in the same setting: then `Nc1ccc(CCN2CCN(c3cccc(C(F)(F)F)c3)CC2)cc1`, with -62.8%; and `CN1CCc2cccc(Cl)c2CC1`, with -13.1%; and `CC(=O)OCC1=C(C(=O)O)N2C(=O)[C@@H](NC(=O)CCC[C@@H](N)C(=O)O)[C@H]2SC1`, with 20.4%.
As to `C[C@H]1C2Cc3ccc(O)cc3[C@@]1(C)CCN2CC1CC1`, the activation was -23.4%.
Still for that read-out and setting: then `COc1ccc2c(c1)C13CCCCC1C(C2)N(C)CC3` (stereo not drawn), with -0.635%; and `C[N+]1(C)CCc2cc3c(cc2[C@H]1[C@@H]1OC(=O)c2c1ccc1c2OCO1)OCO3`, with -3.8%.
Still for that read-out and setting: the result for `C[C@H](N)CN1CCc2ccc(Br)cc21` reads 5.22%; that for `CCCN(CCC)CCc1ccc(O)c(O)c1`, -0.248%; that for `O=C(CCCN1CCC2(CC1)C(=O)NCN2c1ccccc1)c1ccc(F)cc1`, -10.7% and -39.7%.
The same measure, in the same setting: then `NC1CC1c1ccccc1` (stereo not drawn), with -3.62% and 6.08%.
As for `Cc1sc2ccccc2c1CC1=NCCN1`, the activation was -35.5%.
The same measure, in the same setting: the result for `NC(=NCCC[C@H](N)C(=O)O)N[N+](=O)[O-]` reads -32.4%; that for `c1ccc2sc(C3(N4CCCCC4)CCCCC3)cc2c1`, 14.7%; that for `C[C@@H](N)Cc1cnc[nH]1`, 5.3%.
Turning to `O=C(O)[C@@H]1CCN1`, the activation was -48.2%.
The same measure, in the same setting: the result for `NCCc1ccc(O)cc1` reads 0.565% and 11.2%; that for `CCNC(=O)[C@H]1O[C@@H](n2cnc3c(N)ncnc32)[C@H](O)[C@@H]1O`, 1.33%; that for `O=C1NCN(c2ccccc2)C12CCN(CC1COc3ccccc3O1)CC2` (stereo not drawn), -13.1%.
On the same count and under the same terms, the result for `Cc1[nH]c2ccc(O)cc2c1CCN` reads -25.5%; that for `NCC(O)c1ccc(O)cc1` (stereo not drawn), -4.18% and -26.8%.
For `C=CCN1C[C@@H](C)N([C@H](c2ccc(C(=O)N(CC)CC)cc2)c2cccc(OC)c2)C[C@@H]1C`, the activation is -25.3%.
`c1ccc(C2CC2)c(OCC2=NCCN2)c1`: the activation was 9.21% and -4.03%.
On the same count and under the same terms, then `Clc1cc(I)cc(Cl)c1NC1=NCCN1`, with -24.7%; and `NC(=O)CN1CC(O)CC1=O` (stereo not drawn), with -34.2%.

The target is the same in another experiment. The experiment is described as follows: Primary qHTS for small molecule compounds that upregulate eGFP-tagged delta133p53alpha (in C-terminal) cells. (AID 2060324). Also: potency is read from the fitted curve at half-maximal effect.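 As to GFP increase (activation): 0% = DMSO wells and 100% = 57.5 µM 5-azacytidine.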 The settings on record: NCI-H358 delta133p53alpha-eGFP (C-terminal tag), GFP fluorescence imaging, 24 h; series mostly up to 57.5 µM; GFP increase (activation): at the top concentration. A digest of the protocol: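 NCI-H358 cells pre-induced 24 h with 100 ng/ml doxycycline to express delta133p53alpha-eGFP, then dosed in doxycycline-free medium for 24 h at 37C. Fixed, Hoechst-stained; GFP intensity by laser scanning cytometry, normalized to DMSO wells.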
On to `CC(N)c1cccc(Cl)c1Cl` (stereo not drawn), for which the “GFP increase (activation)” value was 0.375%.
Same read-out and setting: then `COC(=O)N1CCN(C(=O)Cc2ccc(Cl)c(Cl)c2)C(CN2CCCC2)C1` (stereo not drawn), with 1.82%.
Still for that read-out and setting: the result for `CCCN(CCC)[C@@H]1CCc2ccc(O)cc2C1` reads -7.73%; that for `NCCCP(=O)(O)O`, -1.88%.
On the same count and under the same terms, then `c1ccc(C2(c3ccccc3)CC2C2=NCCN2)cc1` (stereo not drawn), with 1.02%.
As for `COc1ccc2[nH]c3c(c2c1)CCNC3`, the “GFP increase (activation)” value is -0.914%.
Same read-out and setting: then `O=C1CCCN1CC#CCN1CCCC1`, with -7.87%.
Take `c1ccc2c(c1)OCC(C1=NCCN1)O2` (stereo not drawn): the Potency is 30.1 µM (active).
Consider `C#CCOC(=O)C1=CCCN(C)C1`, for which the “GFP increase (activation)” value is 4.58%.
Still for that read-out and setting: then `CC12NC(Cc3ccccc31)c1ccccc12` (stereo not drawn), with -13.9%; and `C[C@H](N)Cc1cccc(C(F)(F)F)c1`, with -5.94%.
Same read-out and setting: then `NC(CCP(=O)(O)O)C(=O)O` (stereo not drawn), with 1.98%; and `CN(C(=O)Cc1ccc(Cl)c(Cl)c1)C(CN1CCCC1)c1cccc(OCC(=O)O)c1` (stereo not drawn), with -1.95%.
On the same count and under the same terms, then `CC(=O)[C@H]1CC[C@H]2[C@@H]3CC[C@H]4C[C@](C)(O)CC[C@]4(C)[C@H]3CC[C@]12C`, with 7.16%.
As for `C[C@]12N[C@H](Cc3ccccc31)c1ccccc12`, the “GFP increase (activation)” value is 3.55%.
Still for that read-out and setting: then `Nc1ccc(CCN2CCN(c3cccc(C(F)(F)F)c3)CC2)cc1`, with 0.0863%.
Still for that read-out and setting: then `CN1CCc2cccc(Cl)c2CC1`, with -14.7%.
As for `CC(=O)OCC1=C(C(=O)O)N2C(=O)[C@@H](NC(=O)CCC[C@@H](N)C(=O)O)[C@H]2SC1`, the “GFP increase (activation)” value is 4.9%.
Take `C[C@H]1C2Cc3ccc(O)cc3[C@@]1(C)CCN2CC1CC1`: the “GFP increase (activation)” value was 2.73%.
Take `COc1ccc2c(c1)C13CCCCC1C(C2)N(C)CC3` (stereo not drawn): the “GFP increase (activation)” value is -0.931%.
The same measure, in the same setting: the result for `C[N+]1(C)CCc2cc3c(cc2[C@H]1[C@@H]1OC(=O)c2c1ccc1c2OCO1)OCO3` reads -4.61%; that for `C[C@H](N)CN1CCc2ccc(Br)cc21`, 6.21%.
Still for that read-out and setting: the result for `CCCN(CCC)CCc1ccc(O)c(O)c1` reads -3.85%; that for `O=C(CCCN1CCC2(CC1)C(=O)NCN2c1ccccc1)c1ccc(F)cc1`, 15%; that for `NC1CC1c1ccccc1` (stereo not drawn), -8.87%.
Same read-out and setting: the result for `Cc1sc2ccccc2c1CC1=NCCN1` reads 1.22%; that for `NC(=NCCC[C@H](N)C(=O)O)N[N+](=O)[O-]`, -5.42%.
On to `c1ccc2sc(C3(N4CCCCC4)CCCCC3)cc2c1`, for which the “GFP increase (activation)” value was 3.12%.
Still for that read-out and setting: then `C[C@@H](N)Cc1cnc[nH]1`, with -6.43%; and `O=C(O)[C@@H]1CCN1`, with -4.23%.
The same measure, in the same setting: the result for `NCCc1ccc(O)cc1` reads 0.0491%; that for `CCNC(=O)[C@H]1O[C@@H](n2cnc3c(N)ncnc32)[C@H](O)[C@@H]1O`, -0.119%; that for `O=C1NCN(c2ccccc2)C12CCN(CC1COc3ccccc3O1)CC2` (stereo not drawn), 1.8%.
Same read-out and setting: the result for `Cc1[nH]c2ccc(O)cc2c1CCN` reads 14.2%; that for `NCC(O)c1ccc(O)cc1` (stereo not drawn), 14.4%.
For the compound `C=CCN1C[C@@H](C)N([C@H](c2ccc(C(=O)N(CC)CC)cc2)c2cccc(OC)c2)C[C@@H]1C`, the “GFP increase (activation)” value was -1.59%.
On the same count and under the same terms, then `c1ccc(C2CC2)c(OCC2=NCCN2)c1`, with -3.33%; and `Clc1cc(I)cc(Cl)c1NC1=NCCN1`, with 0.566%.
Same read-out and setting: then `NC(=O)CN1CC(O)CC1=O` (stereo not drawn), with 8.98%.
